LmPK inhibitor: blocks Leishmania mexicana pyruvate kinase activity. Q27686. purified LmPK, Kinase-Glo ATP luminescence, 1 h. Potency, µM (titrated, usually from 57.5 µM), for inactives: top-dose activity change, negative = inhibition, most hits filed as inhibitors. actives 0.37% (n = 290,000). AID 1721; also: potency is read from the fitted curve at half-maximal effect; % is scaled to controls: 0 for no effect and ±100 for the full control effect
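0.1 nM LmPK, 0.5 mM PEP, 0.1 mM ADP; 50 mM imidazole pH 7.2, 7 mM MgCl2, 50 mM KCl; 1 h RT. Kinase-Glo luminescence readout, normalized to no-enzyme (full inhibition) and uninhibited wells.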
Shiga inhibitor: blocks Shiga toxin action in Vero cells; Vero cells, Shiga toxin protein synthesis inhibition reporter; inhibition, % at 38.7 µM; actives 9.2% (n = 290,000); AID 2315; in the data active = inhibition mostly above about 28%, no sharp cut-off; inactive = mostly below about 43%; also: 0% is about no effect
TbPYK inhibitor: T. brucei pyruvate kinase inhibition; Q57TT1; TbPYK enzyme, Kinase-Glo Plus ATP luminescence, 45 min; Potency, µM (titrated, usually from 76.8 µM), for the others: at the highest dose activity, negative = inhibition, most hits filed as inhibitors; actives 0.12% (n = 410,000); AID 624173; also: potency is read from the fitted curve at half-maximal effect; % is scaled to controls: 0 for no effect and ±100 for the full control effect; nearly all actives have a fitted effect of over 50% in size
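Assay buffer: 50 mM TEA pH 7.2, 100 mM KCl, 10 mM MgCl2, 0.05% BSA, 0.01% Tween-20. Pyruvate kinase from T. brucei plus substrate met compound, then ADP (130 uM final). Luminescence was read post 45 min RT.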
FBPA Giardia inh: blocks Giardia fructose-bisphosphate aldolase activity | Potency, µM (doses to about 59.6 µM), without a hit: at the top dose activity, negative = inhibition, actives largely listed as inhibitors | actives 0.71% (n = 290,000) | purified Giardia FBPA | A8B2U2; also: potency is read from the fitted curve at half-maximal effect; % is scaled to controls: 0 for no effect and ±100 for the full control effect; nearly all actives have a fitted effect of over 55% in size
Target sequence (A8B2U2 whole entry, looked up): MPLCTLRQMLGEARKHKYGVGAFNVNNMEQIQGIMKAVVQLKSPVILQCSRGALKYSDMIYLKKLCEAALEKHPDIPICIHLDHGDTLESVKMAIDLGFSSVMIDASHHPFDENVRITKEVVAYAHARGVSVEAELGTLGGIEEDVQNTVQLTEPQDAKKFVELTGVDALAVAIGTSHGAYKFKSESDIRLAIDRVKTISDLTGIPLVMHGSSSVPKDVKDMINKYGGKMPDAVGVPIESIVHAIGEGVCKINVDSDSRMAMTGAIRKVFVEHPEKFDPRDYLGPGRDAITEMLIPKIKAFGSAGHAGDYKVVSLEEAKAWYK
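Giardia FBPA (40 nM reagent) was preincubated 10 min at RT with compound (up to 57.5 uM final), then substrate plus GAPDH/TPI/NAD/arsenate coupling system with diaphorase/resazurin was added; resorufin fluorescence (525/598 nm) was read after 20 min.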
Sm TGR block: inhibitors of Schistosoma mansoni thioredoxin glutathione reductase; Q962Y6; purified TGR, DTNB reduction, TNB absorbance 405 nm; Potency, µM (titrated, usually from 114 µM), for inactives: top-dose activity change, negative = inhibition, usual class: inhibitors; actives 3% (n = 360,000); also: potency is read from the fitted curve at half-maximal effect; % is scaled to controls: 0 for no effect and ±100 for the full control effect; nearly all actives have a fitted effect of over 60% in size
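TGR 20 nM + NADPH 100 uM (dispensed conc.), cpd preinc 15 min RT; start with NADPH (500 uM addition) then DTNB (15 mM addition). Kinetic TNB absorbance, 405 nm filter. Four-parameter Hill fit across titration.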
CHX counter: affects cycloheximide protein synthesis inhibition readout, counter-screen | AID 2314 | cell reporter, cycloheximide protein synthesis inhibition counterscreen | actives 12% (n = 300,000) | max response, %; in the data active = max response mostly above about 13%, no sharp cut-off; inactive = mostly below about 14%; also: read at 38.3 µM for the half of the compounds with a filed dose; 0% is about no effect
* marks the source's active call; other numbers are inactive results; ? = inconclusive; / = no result shown; [ ] = another dose, or the depositor's remark. The entries come from a sample that favours hits as a whole. Unless noted, calls follow the shape of the dose curve; as a rule, active = well fitted curve in the direction sought with a large enough effect; inconclusive = small, poorly fitted or top-dose-only effect, or another doubt; inactive = no such curve, though single readings can be large; an effect the other way counts as inactive or inconclusive.

SMILES	LmPK inhibitor	Shiga inhibitor	TbPYK inhibitor	FBPA Giardia inh	Sm TGR block	CHX counter
C/C(=N\NC(=O)c1ccc(O)cc1O)c1cccnc1	-0.6%	72.8*	-6.3%	-3.1%	-3.7%	39.7*
Cc1oc(/C=N/NC(=O)CN(c2ccccc2Br)S(C)(=O)=O)cc1Br	5.4%	-3.3	-2.5%	/	44.7µM*	3.4
O=C(CCNC(=O)N1CC(=O)Nc2ccccc21)NCc1ccccc1	/	/	1.3%	/	/	/
N/C(=N\OC(=O)c1ccc(Br)o1)c1ccccn1	12.6µM*	60.5*	-21.5%	-1.8%	1.5%	25.7*
CCCSC1=C(C#N)C(c2ccc(OC)cc2)C2=C(CC(C)(C)CC2=O)N1 (stereo not drawn)	4.4%	-3.7	-0.6%	0.3%	-34.2%	-4.4
COc1ccc(S(=O)(=O)Cc2ccc(C(=O)NCC(OC)OC)o2)cc1	-4.1%	22.9	2.5%	5.3%	-16.7%	-2.4
COc1ccc(NC(=O)c2cccc(N3CCCS3(=O)=O)c2)c(OC)c1	/	/	-1.6%	/	4.8%	/
CCOC(=O)c1ccc(OCC(=O)c2ccc(O)cc2O)cc1	2.9%	49.8*	3.8%	10.3%	1.0%	18.3*
CCCNC(=O)Nc1nc(CC(=O)OCC)cs1	-3.8%	-11.5	2.0%	3.8%	6.9%[57.1 µM]	-1.3
COc1cc(CO)cc(Br)c1OCc1cccnc1	-4.2%	-16.6	1.9%	-3.1%	2.8%	-9.3
COc1ccc(OC)c(C2=Nn3c(nnc3-c3cc(OC)ccc3OC)SC2)c1	/	-4.6	/	-10.9%	/	12.2
O=C(Nc1ccc(N2CCN(C(=O)c3ccccc3)CC2)cc1)c1ccc(Br)o1	2.3%	-3.3	-2.7%	-11.7%	-10.0%	8.7
CN(C)c1ccc(N=C/C=C2\N(C)c3ccccc3C2(C)C)cc1	-15.1%	167.2*	-10.9%	-11.2%	-41.2%	68.2*
O=C(NCCc1ccccc1)c1ccccc1[N+](=O)[O-]	-14.7%	43.8*	-2.5%	0.8%	17.3%	22.5*
Cc1ccc(C)c2c1cc(C)c1nnc(SCC(=O)c3cccs3)n12	?	-6.0	?	?	?	-0.9
O=C(O/N=C(\c1ccccc1)c1ccncc1)c1ccccc1Cl	6.4%	-5.7	15.1%	-1.4%	2.0%	-1.0
COc1ccc2[nH]cc(CCNc3ccnc(-c4ccc(C(=O)N(C)C)cc4)n3)c2c1	/	/	/	-6.2%	/	/
COc1ccc(S(=O)(=O)Cc2ccc(C(=O)N3CCC(C(N)=O)CC3)o2)cc1	5.6%	3.7	-1.7%	2.3%	-19.2%	-1.9
O=C(Nc1ccc(C(=O)N2CCC(N3CCOCC3)CC2)cc1)c1ccc(Br)o1	/	/	-2.9%	/	31.6µM*	/
N#Cc1c(N2CCN(C(=O)c3ccccc3Cl)CC2)nc(-c2ccccc2)c2c1CCCC2	1.2%	2.0	-5.2%	1.8%	10.6%	1.3
O=C1NC(=O)C(=Cc2coc3ccc(O)cc3c2=O)C(=O)N1	-6.4%	-2.3	?	-8.1%	?	-2.4
O=C(COc1ccc(Cl)cc1)c1ccc(O)cc1O	1.8%	68.6*	2.6%	-0.6%	-4.4%	24.7*
N/C(Cc1ccc(Cl)cc1)=N\OC(=O)c1cccc2ccccc12	4.7%	36.5	-25.0%	7.9%	14.7%	23.2*
COc1ccc(Cn2c(N)c(C(=O)NCc3ccco3)c3nc4ccccc4nc32)cc1OC	4.7%	-7.4	-12.3%	-28.9%	35.5µM*	1.0
CCCCOc1ccc(C(=O)Nc2ccncc2)cc1	-11.2%	94.5*	-5.0%	-2.4%	5.9%	25.9*
SMILES	LmPK inhibitor	Shiga inhibitor	TbPYK inhibitor	FBPA Giardia inh	Sm TGR block	CHX counter
COc1ccc(N=C2NC(=O)S/C2=C\c2ccc(N(C)C)cc2)cc1	-8.1%	59.9*	-3.7%	3.0%	0.8%	33.7*
COC(=O)c1ccc(OCC(=O)c2ccc(O)cc2O)cc1	2.5%	53.8	-4.0%	9.8%	4.9%	11.1
CCCCn1c(=O)c2oc3ccccc3c2n(Cc2ccc(C)cc2)c1=O	/	/	-1.1%	/	3.0%	/
Cc1cc(SCC(=O)c2cccs2)nc2ccccc12	3.6%	73.4*	-17.9%	-4.9%	-9.0%	42.3*
COc1ccc(NCc2nc3ccccc3n2CCOc2ccc(C)cc2)cc1	0.8%	47.4*	-3.1%	-15.2%	-9.4%	28.2*
Cc1noc(/C=C/c2ccccc2F)c1S(=O)(=O)N1CCC(C(=O)Nc2ccc(C#N)cc2)CC1	/	/	1.9%	/	2.5%	/
O=c1c2sccc2nc(SCc2ccc([N+](=O)[O-])cc2)n1Cc1ccccn1	0.2%	61.9*	-1.3%	-2.4%	-1.1%	25.6*
Cc1cccc(C(=O)NCCNC(=O)c2ccccn2)c1	0.1%	-4.8	0.0%	-2.0%	-1.2%	-0.4
O=C(CCSc1ccccc1)NC1CCCC1	-7.6%	42.0	2.0%	-0.4%	0.1%	28.1*
CC[C@@]1(c2ccccc2)NC(=O)N(C)C1=O	/	/	2.8%	/	/	/
COc1cc(Br)c(/C=C/c2ccc3cccc(O)c3n2)cc1OC	1.4%	1.8	-1.4%	10.4%	3.3%	11.5
COc1ccc(NC(=O)Nc2cc(C)ccc2F)cc1OC	-5.9%	40.8*	-11.0%	5.8%	/	18.1*
COc1ccc(C(=O)Nc2ccc3nc(SCC(=O)N(C)c4ccccc4)sc3c2)cc1	/	/	2.0%	/	16.4%	/
Cc1ccc(NS(=O)(=O)c2ccc(C(=O)NCc3cccnc3)cc2)cc1	-8.3%	75.9*	12.3%	/	-3.5%	55.0*
CN1/C(=C\C=C\C2=[N+](C)c3ccc4ccccc4c3C2(C)C)C(C)(C)c2ccccc21	14.1µM*	-62.2	/	/	-2.6%	-8.9
Cc1cc(C)c2c3c(sc2n1)C1(CCSCC1)C(C#N)=C(N)O3	3.7%	28.8*	0.0%	0.9%	-25.7%	17.5
COC(=O)c1ccc(C(=O)OC)c(NC(=O)N2CC3CCCN3c3ccccc32)c1 (stereo not drawn)	/	/	-3.5%	/	-6.8%	/
CCC(=O)OCC(=O)Nc1ccc2c(c1)OCO2	-1.7%	29.0	1.0%	-3.4%	-2.4%	8.5
COc1ccc2nc(N3C(=O)CNC3=S)sc2c1	?	49.8	-29.9%	?	2.3%	51.3*
CCOC(=O)Cc1csc(NC(=O)Cc2cccs2)n1	1.6%	1.9	/	-0.2%	-2.6%	-2.5
O=C(Nc1cccnc1)c1ccc(CSc2ccccc2)cc1	-11.6%	73.0*	1.7%	10.3%	-10.7%	41.1*
COc1cc(Cl)c(S(=O)(=O)NCCc2c(C)[nH]c3c(C)cccc23)cc1Cl	/	/	-9.3%	/	2.8%	/
COc1cc(C=O)ccc1OCCSc1ccc(Cl)cc1	1.3%	70.0*	0.5%	0.8%	2.0%	22.2*
COc1ccc(S(=O)(=O)Cc2ccc(C(=O)N3CCCC3)o2)cc1	-3.8%	-18.3	-6.0%	-8.3%	44.7µM*	-0.9
COC(CNC(=O)c1ccc(CS(=O)(=O)c2ccccc2)o1)OC	6.3%	-7.2	-9.1%	3.4%	17.8µM*	-5.2
O=C(N/N=C/c1ccco1)c1cccc(N2Cc3ccccc3C2)c1	-2.3%	-8.6	-17.5%	-21.3%	3.55µM*	12.6

Screening data: PubChem BioAssay, National Center for Advancing Translational Sciences (NCATS)
